From PubChem BioAssay (NCI) come the findings set out here.

Compounds without any hit were thinned out: in the full panel of roughly 83,000, 20% have a hit.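 The endpoint reported here, percent growth, reads 100 for growth as untreated, 0 for no net growth and -100 for all cells dead.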 The source made the active and inactive calls. The calls were made as follows: active = growth percent below 10; inactive = the rest.

The assay deals with HL-60(TB) leukemia. In words: NCI-60 one-dose screen, 48 h (100 = growth as untreated, 0 = no growth, -100 = all killed). To be noted: 10 µM unless noted.
With `Cc1ccc(-c2cnc3sc4ccc(Cl)cc4n23)cc1`, the growth was 90.5% (inactive).

Turning to `CCNc1nc(N2CC(=O)Nc3cc(OC)ccc32)c2ccccc2n1`, the growth was -4.51% (active).

`CCC(c1cccc(O)c1)C(CC)c1cccc(O)c1` (stereo unspecified): the growth was 20.7% (inactive).

With `COc1cc(NC(N)=NCCC(C)(C)Oc2ccc(C(F)(F)F)cc2)ncc1C#N`, the growth was -51.1% (active).

Take `CC(=O)OC/C=C(/C)C[P+](c1ccccc1)(c1ccccc1)c1ccccc1`: the growth was 44.9% (inactive).

In the case of `CCCCCCCCCCCCCCCCCCNC(=O)[C@H]1CSC(c2ccc(OC)cc2O)N1` (stereo partly specified), the growth was 34.4% (inactive).

For `CCCCNc1cc(C(=O)O)cc(S(N)(=O)=O)c1Oc1ccccc1`, the growth is 107% (inactive).

On to `Clc1ccc2c(c1)nnn1c3ncccc3c(Br)c21`, for which the growth was 113% (inactive).

For the compound `CC(=O)c1nn(-c2ccccc2)c(=Nc2ccccc2)cc1C`, the growth is 106% (inactive).

For the compound `C1CCCCNCCC1`, the growth was 114% (inactive).

As to `COc1cc2c(cc1I)-c1c(cc(OC)c(OC)c1OC)CC[C@@H]2NC(C)=O`, the growth was 6.93% (active).

`O=C1Nc2ccc(F)cc2C12Nc1cc(Cl)ccc1S2` (stereo unspecified): the growth was 65.5% (inactive).

As for `NC(=N\N=C/c1ccc(Cl)cc1Cl)/C(N)=N\N=C/c1ccc(Cl)cc1Cl`, the growth was 79.7% (inactive).

For the compound `CC1=CC2c3oc(-c4ccccc4)c(C(=O)c4ccccc4)c3CNC2C=C1` (stereo unspecified), the growth is 84.3% (inactive).

As for `O=S(=O)(NCCNc1nccc(-c2c(-c3cccc(F)c3)nc3sccn23)n1)c1ccc(Cl)cc1`, the growth was 95.9% (inactive).

On to `COc1cc(-c2nn(-c3ccc(C)cc3)cc2C(=O)O)ccc1O`, for which the growth is 82.2% (inactive).
